HP1b binding inh – HTS for Inhibitors of HP1-beta Chromodomain Interactions with Methylated Histone Tails | hit rate 0.56% among 390,000 | AlphaScreen HP1-beta / biotin-H3K9me3 peptide binding | Potency, µM (top dose mostly 114 µM), for inactives: top-dose activity change, negative = inhibition, most hits filed as inhibitors | Chromobox protein homolog 1 (Homo sapiens), P83916 | AID 540317, 2011; further: potency means the concentration at half of the fitted maximal effect; nearly all actives have a fitted effect of over 70% in size
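HP1-beta protein (50 nM final) preincubated 30 min at room temperature with biotinylated H3(1-18)K9me3 peptide (50 nM) in PBS pH 7.4, 0.01% Tween-20, then compound added for 30 min. AlphaScreen streptavidin donor/nickel chelate acceptor beads (10 ug/mL final), 30 min dark, luminescence read.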
BAZ2B inh – qHTS Assay for Inhibitors of BAZ2B. AlphaScreen BAZ2B-H3K14Ac peptide displacement. Potency, µM (top dose mostly 114 µM), without a hit: at the highest dose activity change, negative = inhibition, usual class: inhibitors. hit rate 4.4% among 360,000; further: potency means the concentration at half of the fitted maximal effect; on the % scale 0 is the no-effect control and ±100 the full control effect; nearly all actives have a fitted effect of over 60% in size
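Inhibition is scored as reduced AlphaScreen emission. The BAZ2B/b-H3(5-23)K14Ac complex (50 nM each) in PBS pH 7.4, 0.01% Tween-20 meets compound (up to 110 uM) for 30 min at RT before bead addition.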
KAT2A inh – qHTS Assay for Inhibitors of GCN5L2. GCN5L2 HAT assay, ThioGlo1 CoA-SH fluorescence. Histone acetyltransferase KAT2A (Homo sapiens), Q92830. Potency, µM (highest dose often 58.9 µM), for inactives: top-dose activity change, negative = inhibition, hits mostly inhibitors. hit rate 0.21% among 390,000; further: potency means the concentration at half of the fitted maximal effect; on the % scale 0 is the no-effect control and ±100 the full control effect
Target sequence (Q92830 whole entry, looked up): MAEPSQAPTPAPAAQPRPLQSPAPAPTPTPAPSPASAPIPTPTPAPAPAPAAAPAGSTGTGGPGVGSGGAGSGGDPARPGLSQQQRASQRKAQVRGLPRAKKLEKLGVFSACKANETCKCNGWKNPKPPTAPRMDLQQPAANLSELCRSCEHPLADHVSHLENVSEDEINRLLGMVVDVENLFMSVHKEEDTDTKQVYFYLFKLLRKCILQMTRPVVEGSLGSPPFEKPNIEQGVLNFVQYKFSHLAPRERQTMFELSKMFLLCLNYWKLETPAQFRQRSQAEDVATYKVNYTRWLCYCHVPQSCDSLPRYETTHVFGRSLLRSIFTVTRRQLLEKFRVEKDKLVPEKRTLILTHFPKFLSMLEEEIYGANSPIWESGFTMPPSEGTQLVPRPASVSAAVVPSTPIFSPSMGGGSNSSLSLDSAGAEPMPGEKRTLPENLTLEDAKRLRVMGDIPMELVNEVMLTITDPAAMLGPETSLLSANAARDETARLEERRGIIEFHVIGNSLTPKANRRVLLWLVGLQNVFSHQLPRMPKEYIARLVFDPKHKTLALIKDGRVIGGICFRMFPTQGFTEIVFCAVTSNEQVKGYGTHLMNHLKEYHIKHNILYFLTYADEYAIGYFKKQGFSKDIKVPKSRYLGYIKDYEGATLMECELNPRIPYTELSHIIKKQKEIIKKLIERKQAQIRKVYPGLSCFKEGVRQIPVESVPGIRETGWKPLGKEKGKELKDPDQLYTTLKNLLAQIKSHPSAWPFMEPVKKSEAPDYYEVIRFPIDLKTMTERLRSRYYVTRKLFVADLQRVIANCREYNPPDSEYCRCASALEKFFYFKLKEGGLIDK
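Titration-based screen in which CoA formation is detected via maleimide probe ThioGlo1 (50uM) turning fluorescent on thiol reaction; substrates H3(1-25) 75uM and acetyl-CoA 70uM, GCN5L2 20nM, 20 min incubation at room temperature.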
PI5P4Ka inh – qHTS for Inhibitors of phosphatidylinositol 5-phosphate 4-kinase (PI5P4K). PI5P4Kalpha enzyme, ADP-Glo luminescence, 60 min; hits give low values. hit rate 1.2% among 330,000. max response, %; active means max response of -50% or lower; inconclusive means between -30% and -50%; inactive means -30% or higher; further: value at the top dose of about 77 µM; on the % scale 0 is the no-effect control and ±100 the full control effect
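Single end-point luminescence (ADP-Glo) quantified ADP from PI5P4Kalpha turnover; ATP 5 microM final, 1 h at RT, 0.1% CHAPS and 0.28 mM EGTA in HEPES pH 7.4.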
PLK1 PBD block – qHTS for Inhibitors of PLK1-PDB (polo-like kinase 1 - polo-box domain): Primary Screen; hit rate 2.8% among 360,000; Potency, µM, for the others: max response, negative = inhibition, hits mostly inhibitors; Plk1 PBD binding of FITC phosphopeptide, fluorescence polarization; AID 720504, 2013; Serine/threonine-protein kinase PLK1 (Homo sapiens), P53350; further: potency means the concentration at half of the fitted maximal effect; series mostly up to about 57 µM; on the % scale 0 is the no-effect control and ±100 the full control effect; nearly all actives have a fitted effect of over 65% in size
JMJD2A Tudor – qHTS Assay for Inhibitors of JMJD2A-Tudor Domain. Potency, µM (doses to about 114 µM), for the others: at the highest dose activity change, negative = inhibition, most hits filed as inhibitors. Lysine-specific demethylase 4A (Homo sapiens), O75164. AID 504339, 2011. AlphaScreen JMJD2A-Tudor / H3K4me3 peptide binding. hit rate 4.4% among 390,000; further: potency means the concentration at half of the fitted maximal effect; on the % scale 0 is the no-effect control and ±100 the full control effect; nearly all actives have a fitted effect of over 50% in size
* = called active by the depositor; [ ] = another dose, or the depositor's remark. Rows were chosen to be rich in hits. Some 7% of all compounds tested hit in one or more screens of this group. Unless noted, the call rests on the fitted dose curve; in most records, active means well fitted curve in the direction sought with a large enough effect; inconclusive means small, poorly fitted or top-dose-only effect, or another doubt; inactive means no such curve, though single readings can be large; an effect the other way counts as inactive or inconclusive.

COC(=O)c1ccc2[nH]c3c(c2c1)CC(C)CC3 (centres undefined) was read as HP1b binding inh -15%, BAZ2B inh 25µM*, KAT2A inh -27%, PI5P4Ka inh 7, PLK1 PBD block -4% and JMJD2A Tudor inconclusive.
COc1cccc(Cn2c3ccc(NC(=O)Cc4ccccc4C)cc3c(=O)n2C)c1 was read as PI5P4Ka inh -2 and PLK1 PBD block 6%.
For Cc1[nH]c2ccccc2c1/C=C/c1cc[n+](C)cc1 the results were HP1b binding inh 13%, BAZ2B inh 56µM*, KAT2A inh -17%, PI5P4Ka inh -2, PLK1 PBD block 60% and JMJD2A Tudor -12%.
For O=C(N/N=C/C=C\c1ccco1)c1cccs1 the results were HP1b binding inh 7%, BAZ2B inh 45µM*, KAT2A inh inconclusive, PI5P4Ka inh -27, PLK1 PBD block -11% and JMJD2A Tudor -23%.
For COc1cc(Cl)c(C)cc1NC(=S)NN the results were HP1b binding inh -28%, BAZ2B inh -18%, KAT2A inh -26%, PI5P4Ka inh -13, PLK1 PBD block 27µM* and JMJD2A Tudor inconclusive.
Screening COC(=O)C1=C(C)NC(=O)NC1c1ccc(-c2ccccc2Cl)o1 (centres undefined) returned HP1b binding inh -10%, BAZ2B inh 11%, KAT2A inh 1%, PI5P4Ka inh 6, PLK1 PBD block 19µM* and JMJD2A Tudor -23%[11.4 µM].
CCc1cc(=O)oc2cc(C)c(CN3CCCC(C)C3)c(O)c12 (centres undefined) was read as HP1b binding inh -31%, BAZ2B inh 22µM*, KAT2A inh 32µM*, PLK1 PBD block inconclusive and JMJD2A Tudor 35µM*.
For COc1ccc(N=Nc2c(C)[nH]c3ccccc23)cc1 the results were HP1b binding inh inconclusive, PI5P4Ka inh -3, PLK1 PBD block 4% and JMJD2A Tudor 50µM*.
`Cn1c(/C=N/NC(=O)c2ccccc2)nc2ccccc21` gave HP1b binding inh 19%, BAZ2B inh -22%, KAT2A inh -2%, PLK1 PBD block 1% and JMJD2A Tudor 89µM*.
Screening COc1cccc(-n2c(C)nc3c(cnn3-c3ccc(Cl)cc3)c2=O)c1 returned HP1b binding inh -11%, BAZ2B inh 8%, KAT2A inh -2%, PI5P4Ka inh -13, PLK1 PBD block 21µM* and JMJD2A Tudor -9%[11.4 µM].
For CN(C)Cc1c(O)ccc2occ(C(=O)c3ccccc3)c12 the results were HP1b binding inh 17%, BAZ2B inh inconclusive, PLK1 PBD block -1% and JMJD2A Tudor -13%.
For C/C=C/c1ccc(OCC(O)CNCCc2ccc(OC)cc2)c(OC)c1 (centres undefined) the results were HP1b binding inh inconclusive, BAZ2B inh 56µM*, KAT2A inh -20%, PI5P4Ka inh 2, PLK1 PBD block -5% and JMJD2A Tudor 20µM*.
`Cc1ccc(CNC(=O)CCCC(=O)Nc2cc(C)on2)cc1` gave HP1b binding inh inconclusive, BAZ2B inh -7%, KAT2A inh -3%, PI5P4Ka inh -29, PLK1 PBD block 15µM* and JMJD2A Tudor 16µM*.
For Cc1[nH]c2ccccc2c1/C=N/Nc1nncn1N the results were HP1b binding inh 17%, BAZ2B inh 50µM*, KAT2A inh -2%, PI5P4Ka inh 5, PLK1 PBD block -10% and JMJD2A Tudor -29%.
Cc1ccc2sc(N3CCN(C(=O)CCS(=O)(=O)c4ccc(Cl)cc4)CC3)nc2c1C was read as HP1b binding inh -5%, BAZ2B inh -2%, KAT2A inh 1% and JMJD2A Tudor -6%.
Screening COc1ccc(/C=N\NC(=S)SCN2C(=O)C3CCC(C)(C2=O)C3(C)C)cc1 (centres undefined) returned HP1b binding inh 1%, PI5P4Ka inh -20, PLK1 PBD block inconclusive and JMJD2A Tudor inconclusive.
For CCOc1ccccc1NC(=O)CN1C(=O)COc2ccc(S(=O)(=O)N3CCCCC3)cc21 the results were HP1b binding inh 61%, BAZ2B inh -15%, KAT2A inh -1% and JMJD2A Tudor 7%.
For O=C(Cc1nn[nH]n1)c1ccccc1O the results were HP1b binding inh -9%, BAZ2B inh -8%, KAT2A inh 1%, PI5P4Ka inh 1, PLK1 PBD block 1% and JMJD2A Tudor 45µM*.
CCOC(=O)C1=NN(c2ccccc2)C(=O)C1 was read as HP1b binding inh 24%, BAZ2B inh -37%, KAT2A inh 0%, PI5P4Ka inh -2, PLK1 PBD block 4% and JMJD2A Tudor -5%.
Screening Cc1ccc(-c2cc(C(=O)N3CCN(c4ccc(O)cc4)CC3)c3ccccc3n2)cc1 returned HP1b binding inh inconclusive, KAT2A inh -11%, PI5P4Ka inh 7, PLK1 PBD block -2% and JMJD2A Tudor 28µM*.
Screening CCC(C)c1ccc(S(=O)(=O)N2CCN(C(C)CC(=O)O)CC2)cc1 (centres undefined) returned HP1b binding inh -27%, KAT2A inh 2%, PI5P4Ka inh 1, PLK1 PBD block 0% and JMJD2A Tudor 3.5µM*.
For C/C=C/c1ccc(OCCCCn2cncn2)c(OC)c1 the results were HP1b binding inh -59%, BAZ2B inh 32µM*, KAT2A inh -11%, PI5P4Ka inh -7, PLK1 PBD block -1% and JMJD2A Tudor 7.1µM*.
`CNC(=O)c1nnsc1S(=O)c1ccc(Cl)cc1` (centres undefined) gave HP1b binding inh -6%, BAZ2B inh -2%, KAT2A inh -16%, PI5P4Ka inh inconclusive, PLK1 PBD block 0.95µM* and JMJD2A Tudor -32%.
For CC(=O)c1ccc(OCC(O)CN(C)Cc2cccs2)cc1 (centres undefined) the results were HP1b binding inh inconclusive, BAZ2B inh 50µM*, KAT2A inh -1%, PI5P4Ka inh 0, PLK1 PBD block -9% and JMJD2A Tudor 7.9µM*.
For Nc1nc(=S)c2ncn(C3CCCCC3)c2[nH]1 the results were HP1b binding inh 15%[57 µM], PI5P4Ka inh -22, PLK1 PBD block -20% and JMJD2A Tudor inconclusive.

Compound activity deposited in PubChem by National Center for Advancing Translational Sciences (NCATS).
